Assay [1] in a line: ATG_TAL_CIS: Attagene CIS-FACTORIAL HepG2 Assay for human TAL Basal Promoter (AID 2282966; active = hit-call score of the fitted dose curve at least 0.9, where 1 is the maximum; inactive = score below 0.9;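 note: background control endpoint measuring basal TAL promoter reporter mRNA not a specific factor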). The following applies: HepG2 Attagene cis-factorial TAL promoter reporter; actives raise or lower the signal. Summed up: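 Endogenous transcription-factor activity is sensed in HepG2 cells through transfected cis-promoter reporter constructs. After 24 h dosing, reporter transcripts are quantified by RT-PCR and capillary electrophoresis. Gain or loss of signal is fitted relative to DMSO.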

Assay [2] is described as follows: ATG_TGFb_CIS: Attagene CIS-FACTORIAL HepG2 Assay for human Transforming Growth Factor (TGF) (AID 2282967; active = hit-call score of the fitted dose curve at least 0.9, where 1 is the maximum; inactive = score below 0.9). The settings on record: HepG2 Attagene CIS TGFb reporter, mRNA transcription; actives raise or lower the signal. Summed up:
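Transient MRTU transfection of HepG2 (FuGene 6). Dose 24 h. TriZol RNA, oligo(dT) RT, PCR, 6-FAM primer extension, HpaI cut, CE. Bidirectional fit, DMSO = baseline.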

Assay [3] in a line: ATG_VDRE_CIS: Attagene CIS-FACTORIAL HepG2 Assay for human Vitamin D Receptor Element (VDRE) (AID 2282968; active = hit-call score of the fitted dose curve at least 0.9, where 1 is the maximum; inactive = score below 0.9). The settings on record: HepG2 VDRE cis-reporter transcription, actives raise or lower the signal. Summed up:
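Compounds were applied for 24 h to HepG2 cells transfected with promoter-regulated reporter units. Total RNA was reverse-transcribed, and reporter amplicons were fluorescently labelled and sized by capillary electrophoresis.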

The target of assay [4] is Nuclear receptor subfamily 1 group I member 3 (Homo sapiens) (UniProt Q14994). In words: ATG_CAR_TRANS: Attagene TRANS-FACTORIAL HepG2 Assay for human Constitutive Androstane Receptor (CAR) (AID 2282969).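 Note: activators raise reporter mRNA above DMSO so AC50 marks induction.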 The settings on record: HepG2 Attagene TRANS-FACTORIAL CAR reporter. In short, it runs like this:
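Transiently transfected HepG2, multiplex TRANS reporters (CAR-Gal4 chimera driving GAL4-UAS reporter). 24 h dosing. Readout: reporter transcript by RT-PCR + capillary electrophoresis, fluorescence intensity; positive direction vs DMSO.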

For assay [5], the target named is Steroid hormone receptor ERR1 (Homo sapiens) (UniProt P11474). In words: ATG_ERRa_TRANS: Attagene TRANS-FACTORIAL HepG2 Assay for human Estrogen-Related Receptor alpha (ERRa) (AID 2282971). The settings on record: HepG2 Attagene TRANS reporter, ERRa transactivation. In short, it runs like this: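 HepG2 cells were transiently transfected with multiple GAL4-UAS reporter units, then dosed with compound for 24 h. Total RNA was reverse-transcribed, reporter cDNA PCR-amplified and fluorescently labelled, and fragments resolved by capillary electrophoresis; induction was compared with DMSO.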

Assay [6] addresses X-box-binding protein 1 (Homo sapiens) (UniProt P17861). In words: ATG_Xbp1_CIS: Attagene CIS-FACTORIAL HepG2 Assay for human X-box Binding Protein 1 (XBP1) (AID 2282972; active = hit-call score of the fitted dose curve at least 0.9, where 1 is the maximum; inactive = score below 0.9). The settings on record: HepG2 XBP1 cis-element reporter, Attagene multiplex; actives raise or lower the signal. In short, it runs like this:
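Human hepatoma HepG2, cis-element reporter system, 24 h treatment; mRNA quantified by RT-PCR/CE fluorescence; fit relative to DMSO.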

For assay [7], the target named is Estrogen-related receptor gamma (Homo sapiens) (UniProt P62508). Nature of the assay: ATG_ERRg_TRANS: Attagene TRANS-FACTORIAL HepG2 Assay for human Estrogen-Related Receptor gamma (ERRg) (AID 2282977).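 Note: hits increase reporter signal over DMSO so potencies reflect activators.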 The following applies: HepG2 Attagene TRANS reporter, ERRg transactivation. In short, it runs like this: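 Induction of reporter transcripts through a chimeric NR-Gal4 protein is quantified in transfected human HepG2 liver cells after 24 h chemical exposure, using RT-PCR with capillary electrophoresis detection and DMSO as baseline.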
Chain of Estrogen-related receptor gamma (Homo sapiens) (P62508 whole entry, looked up, the tested form may be a part): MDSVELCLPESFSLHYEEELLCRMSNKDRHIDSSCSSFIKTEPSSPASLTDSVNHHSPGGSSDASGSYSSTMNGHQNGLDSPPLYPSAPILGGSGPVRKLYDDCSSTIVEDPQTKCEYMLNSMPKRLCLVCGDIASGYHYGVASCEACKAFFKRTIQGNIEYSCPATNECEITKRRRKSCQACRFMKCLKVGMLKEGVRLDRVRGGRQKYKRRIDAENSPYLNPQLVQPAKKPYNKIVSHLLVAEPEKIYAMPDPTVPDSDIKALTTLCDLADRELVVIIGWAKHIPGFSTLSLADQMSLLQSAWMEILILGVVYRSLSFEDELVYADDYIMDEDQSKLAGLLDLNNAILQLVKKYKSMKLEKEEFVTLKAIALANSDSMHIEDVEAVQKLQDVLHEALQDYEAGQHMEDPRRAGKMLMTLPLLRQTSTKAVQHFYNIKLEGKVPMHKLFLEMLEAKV

Assay [8] concerns the target Oxysterols receptor LXR-alpha (Homo sapiens) (UniProt Q13133). Nature of the assay: ATG_LXRa_TRANS: Attagene TRANS-FACTORIAL HepG2 Assay for human Liver X Receptor alpha (LXRa) (AID 2282980). The settings on record: HepG2 Attagene TRANS reporter, LXRa transactivation. Summed up:
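Transient HepG2 transfectants, 24 h dosing, RT-PCR/CE mRNA reporter quantitation; gain-of-signal vs DMSO.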

For assay [9], the target named is Hepatocyte nuclear factor 4-alpha (Homo sapiens) (UniProt P41235). In words: ATG_HNF4a_TRANS: Attagene TRANS-FACTORIAL HepG2 Assay for human Hepatocyte Nuclear Factor 4 alpha (HNF4a) (AID 2282982). The following applies: HepG2 HNF4a transactivation reporter, mRNA readout. In short, it runs like this:
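Endpoint reflects transcriptional activation of a GAL4-UAS reporter by an HNF4a-GAL4 chimera in transfected HepG2 cells, 24 h post-dosing. Fluorescence from RT-PCR products separated by capillary electrophoresis; DMSO baseline.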

A short description of assay [10]: ATG_M_06_TRANS: Attagene TRANS-FACTORIAL HepG2 Assay for M06 Transcription Factor (Internal Marker) (AID 2282983). The following applies: HepG2 Attagene TRANS M06 internal marker reporter. In short, it runs like this:
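Human liver HepG2 cells bearing transiently transfected chimeric NR-GAL4 reporter units were treated with chemicals for 24 h. Total RNA was reverse-transcribed, reporter sequences amplified and labelled, then quantified by capillary electrophoresis. Activity was fitted upward relative to DMSO.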

The target of assay [11] is Nuclear receptor subfamily 4 group A member 2 (Homo sapiens) (UniProt P43354). Nature of the assay: ATG_NURR1_TRANS: Attagene TRANS-FACTORIAL HepG2 Assay for human Nuclear Receptor Related Protein 1 (NURR1) (AID 2282985). The following applies: HepG2 Attagene TRANS reporter, mRNA readout. In short, it runs like this:
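Endpoint: reporter mRNA increase relative to DMSO. HepG2 cells transfected with reporter units, treated 24 h; RNA processed by RT-PCR, labelling, HpaI digestion and capillary electrophoresis.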

Assay [12] addresses Transcriptional activator Myb (Homo sapiens) (UniProt P10242). Nature of the assay: ATG_Myb_CIS: Attagene CIS-FACTORIAL HepG2 Assay for human Myeloblastosis (Myb) Proto-Oncogene Transcription Factor (AID 2282986; active = hit-call score of the fitted dose curve at least 0.9, where 1 is the maximum; inactive = score below 0.9). The following applies: HepG2 Attagene CIS-FACTORIAL Myb reporter transcription; actives raise or lower the signal. In short, it runs like this: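 After 24 h of compound dosing, total RNA from transfected HepG2 cells is reverse-transcribed and the reporter sequences amplified, labeled and separated by capillary electrophoresis. Values come from bidirectional fitting against DMSO.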

Assay [13] deals with Nuclear respiratory factor 1 (Homo sapiens) (UniProt Q16656). Nature of the assay: ATG_NRF1_CIS: Attagene CIS-FACTORIAL HepG2 Assay for human Nuclear Respiratory Factor 1 (NRF1) Orphan Gene (AID 2282987; active = hit-call score of the fitted dose curve at least 0.9, where 1 is the maximum; inactive = score below 0.9). The settings on record: HepG2 NRF1 cis-element reporter, Attagene multiplex; actives raise or lower the signal. Summed up:
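Measured: fluorescent reporter-specific RT-PCR products from transfected HepG2 cells, separated by capillary electrophoresis. Exposure lasted 24 h. Analysis used bidirectional curve fitting with DMSO as negative control.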

Assay [14] has as its target Estrogen receptor (Homo sapiens) (UniProt P03372). Nature of the assay: ATG_ERa_TRANS: Attagene TRANS-FACTORIAL HepG2 Assay for human Estrogen Receptor alpha (ERa) (AID 2282970). The following applies: HepG2 Attagene TRANS ERa GAL4 reporter, mRNA. Summed up:
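Transfected HepG2 cells carrying GAL4-UAS-driven reporter units were dosed for 24 hours. Total RNA was reverse-transcribed, reporter sequences PCR-amplified, FAM-labelled, HpaI-digested and resolved by capillary electrophoresis. Increases over DMSO control defined activity.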

Assay [15] can be described thus: ATG_M_19_TRANS: Attagene TRANS-FACTORIAL HepG2 Assay for M19 Transcription Factor (Internal Marker) (AID 2282974). The following applies: HepG2 Attagene TRANS-FACTORIAL M19 internal marker reporter. In short, it runs like this: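 Transfected HepG2 (GAL4-UAS MRTUs), 24 h compound, TriZol RNA, DNase-treated RT, reporter PCR, FAM label, HpaI digest, CE fluorescence; gain vs DMSO.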

Assay [16] deals with Glucocorticoid receptor (Homo sapiens) (UniProt P04150). In words: ATG_GR_TRANS: Attagene TRANS-FACTORIAL HepG2 Assay for human Glucocorticoid Receptor (GR) (AID 2282978).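 Note: activators score as hits since higher reporter transcript over DMSO is fitted.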 The settings on record: HepG2 Attagene TRANS GR reporter, mRNA transcription. Summed up: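 After 24 h incubation with test chemical, transfected HepG2 cells were lysed for RNA; reporter cDNA was amplified, FAM-labelled, HpaI-digested and sized on a capillary analyser. Signal gain relative to DMSO was scored.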

In assay [17] the target is Oxysterols receptor LXR-beta (Homo sapiens) (UniProt P55055). In words: ATG_LXRb_TRANS: Attagene TRANS-FACTORIAL HepG2 Assay for human Liver X Receptor beta (LXRb) (AID 2282981). The settings on record: HepG2 Attagene TRANS GAL4-LXRb reporter, mRNA. Summed up:
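Multiplexed reporter assay, HepG2, 24 h dosing. Fluorescence of labelled RT-PCR products after capillary electrophoresis gives transcript level; positive fitting direction relative to DMSO.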

Assay [18] can be described thus: ATG_M_32_TRANS: Attagene TRANS-FACTORIAL HepG2 Assay for M32 Transcription Factor (Internal Marker) (AID 2282984).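 Note: transcript level of a background control reporter unit measured by RT-PCR and capillary electrophoresis.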 The settings on record: HepG2 Attagene TRANS M32 internal marker reporter. Summed up: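 Internal-marker readout from a multiplexed transcription reporter panel. HepG2 cells were transfected with GAL4-UAS reporter units, treated 24 hours, and reporter transcript levels determined by fluorescence after RT-PCR and capillary separation.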

The target of assay [19] is Bile acid receptor (Homo sapiens) (UniProt Q96RI1). Nature of the assay: ATG_FXR_TRANS: Attagene TRANS-FACTORIAL HepG2 Assay for Farnesoid X Receptor (FXR) (AID 2282979).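 Note: hits raise reporter mRNA above DMSO so AC50 marks FXR activation.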 The settings on record: HepG2 Attagene TRANS FXR-GAL4 reporter transcription. In short, it runs like this:
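Chimeric FXR-GAL4 activity in transiently transfected human HepG2 liver cells is scored as induction of reporter mRNA after 24 h of dosing. Detection uses RT-PCR with fluorescent labelling and capillary electrophoresis, with DMSO serving as baseline.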

Records with an inconclusive call do not appear. The source made the active and inactive calls. Rule for the calls, unless noted: active = hit-call score of the fitted dose curve at least 0.9, where 1 is the maximum; inconclusive = response in the unintended direction; inactive = score below 0.9.

Among the data in PubChem BioAssay (EPA / NIEHS) are outcome and AC50 values, retold here.

Chain of X-box-binding protein 1 (Homo sapiens) (P17861 whole entry, looked up): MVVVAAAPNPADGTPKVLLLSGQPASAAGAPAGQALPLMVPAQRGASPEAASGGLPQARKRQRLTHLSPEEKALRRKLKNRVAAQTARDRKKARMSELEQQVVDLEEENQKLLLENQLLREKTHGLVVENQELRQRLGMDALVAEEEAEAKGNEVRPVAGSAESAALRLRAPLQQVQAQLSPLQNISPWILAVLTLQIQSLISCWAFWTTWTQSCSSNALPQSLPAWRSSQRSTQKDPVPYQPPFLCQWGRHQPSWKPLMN
Chain of Hepatocyte nuclear factor 4-alpha (Homo sapiens) (P41235 whole entry, looked up, the tested form may be a part): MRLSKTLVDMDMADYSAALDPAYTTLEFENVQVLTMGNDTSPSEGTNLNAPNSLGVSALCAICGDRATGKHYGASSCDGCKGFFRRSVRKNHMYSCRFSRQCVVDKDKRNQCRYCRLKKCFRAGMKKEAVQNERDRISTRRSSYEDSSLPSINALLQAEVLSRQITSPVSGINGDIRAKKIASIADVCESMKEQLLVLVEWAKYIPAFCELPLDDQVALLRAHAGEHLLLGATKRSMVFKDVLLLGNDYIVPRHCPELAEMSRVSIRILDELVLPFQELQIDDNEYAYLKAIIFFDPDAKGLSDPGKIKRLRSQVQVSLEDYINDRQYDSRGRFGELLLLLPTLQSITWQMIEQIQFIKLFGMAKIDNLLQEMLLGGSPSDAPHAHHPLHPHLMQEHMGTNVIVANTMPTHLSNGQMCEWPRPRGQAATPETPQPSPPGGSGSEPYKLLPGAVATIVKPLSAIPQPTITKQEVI
Chain of Transcriptional activator Myb (Homo sapiens) (P10242 whole entry, looked up): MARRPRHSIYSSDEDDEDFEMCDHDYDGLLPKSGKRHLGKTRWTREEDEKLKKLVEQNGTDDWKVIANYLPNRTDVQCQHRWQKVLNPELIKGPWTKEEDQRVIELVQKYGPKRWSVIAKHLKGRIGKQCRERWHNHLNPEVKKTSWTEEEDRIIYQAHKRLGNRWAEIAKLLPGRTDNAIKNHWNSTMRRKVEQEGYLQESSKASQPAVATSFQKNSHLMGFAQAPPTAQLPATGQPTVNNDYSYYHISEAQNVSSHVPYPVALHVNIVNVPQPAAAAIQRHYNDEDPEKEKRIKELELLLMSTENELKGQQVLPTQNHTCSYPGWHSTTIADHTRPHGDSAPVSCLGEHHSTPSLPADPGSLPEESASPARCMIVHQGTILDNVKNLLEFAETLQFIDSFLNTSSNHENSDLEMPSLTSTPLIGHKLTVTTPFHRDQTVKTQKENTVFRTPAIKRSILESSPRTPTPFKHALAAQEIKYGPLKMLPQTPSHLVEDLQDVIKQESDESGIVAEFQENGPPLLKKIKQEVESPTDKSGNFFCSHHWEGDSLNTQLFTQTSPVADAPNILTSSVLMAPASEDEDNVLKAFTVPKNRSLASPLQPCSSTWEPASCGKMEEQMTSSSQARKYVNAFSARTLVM
Chain of Nuclear receptor subfamily 4 group A member 2 (Homo sapiens) (P43354 whole entry, looked up): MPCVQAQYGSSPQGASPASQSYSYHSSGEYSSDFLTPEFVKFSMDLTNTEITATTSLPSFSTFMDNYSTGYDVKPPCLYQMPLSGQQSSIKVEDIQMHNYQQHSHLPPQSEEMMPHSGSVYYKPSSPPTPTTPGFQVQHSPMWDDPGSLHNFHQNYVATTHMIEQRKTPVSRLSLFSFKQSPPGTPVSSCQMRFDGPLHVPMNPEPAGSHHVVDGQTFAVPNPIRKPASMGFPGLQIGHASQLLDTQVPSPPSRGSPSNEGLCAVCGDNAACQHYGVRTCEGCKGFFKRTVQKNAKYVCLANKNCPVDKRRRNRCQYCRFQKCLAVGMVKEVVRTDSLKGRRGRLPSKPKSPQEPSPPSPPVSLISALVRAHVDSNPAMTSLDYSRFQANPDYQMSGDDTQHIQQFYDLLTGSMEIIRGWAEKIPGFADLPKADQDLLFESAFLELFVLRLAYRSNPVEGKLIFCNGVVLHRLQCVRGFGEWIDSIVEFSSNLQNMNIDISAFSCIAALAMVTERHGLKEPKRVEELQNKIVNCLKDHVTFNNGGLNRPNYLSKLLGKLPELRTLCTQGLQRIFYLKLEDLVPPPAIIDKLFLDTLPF
Chain of Nuclear receptor subfamily 1 group I member 3 (Homo sapiens) (Q14994 whole entry, looked up, the tested form may be a part): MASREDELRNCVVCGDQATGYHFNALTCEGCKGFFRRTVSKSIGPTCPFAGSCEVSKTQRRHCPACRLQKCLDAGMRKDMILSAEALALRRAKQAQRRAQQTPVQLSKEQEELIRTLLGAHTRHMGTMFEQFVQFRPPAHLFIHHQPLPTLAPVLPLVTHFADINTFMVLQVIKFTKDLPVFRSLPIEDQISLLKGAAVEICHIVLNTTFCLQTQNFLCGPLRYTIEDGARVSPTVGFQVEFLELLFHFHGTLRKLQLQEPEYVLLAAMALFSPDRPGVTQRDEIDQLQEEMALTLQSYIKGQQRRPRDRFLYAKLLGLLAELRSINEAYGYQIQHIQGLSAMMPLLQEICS
Chain of Nuclear respiratory factor 1 (Homo sapiens) (Q16656 whole entry, looked up): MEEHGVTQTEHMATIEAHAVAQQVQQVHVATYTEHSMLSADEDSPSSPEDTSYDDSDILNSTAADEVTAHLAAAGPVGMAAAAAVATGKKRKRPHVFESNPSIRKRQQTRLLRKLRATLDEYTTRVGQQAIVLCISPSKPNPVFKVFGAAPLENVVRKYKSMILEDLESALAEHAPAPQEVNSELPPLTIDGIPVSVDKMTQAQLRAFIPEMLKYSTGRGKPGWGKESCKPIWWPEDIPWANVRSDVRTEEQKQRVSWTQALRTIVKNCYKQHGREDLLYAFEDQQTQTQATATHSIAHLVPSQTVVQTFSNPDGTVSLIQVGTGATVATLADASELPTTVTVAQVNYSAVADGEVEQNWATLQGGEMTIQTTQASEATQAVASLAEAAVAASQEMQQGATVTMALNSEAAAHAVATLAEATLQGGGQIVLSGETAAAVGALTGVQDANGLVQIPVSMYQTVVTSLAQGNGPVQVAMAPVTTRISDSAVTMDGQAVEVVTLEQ
Chain of Oxysterols receptor LXR-alpha (Homo sapiens) (Q13133 whole entry, looked up): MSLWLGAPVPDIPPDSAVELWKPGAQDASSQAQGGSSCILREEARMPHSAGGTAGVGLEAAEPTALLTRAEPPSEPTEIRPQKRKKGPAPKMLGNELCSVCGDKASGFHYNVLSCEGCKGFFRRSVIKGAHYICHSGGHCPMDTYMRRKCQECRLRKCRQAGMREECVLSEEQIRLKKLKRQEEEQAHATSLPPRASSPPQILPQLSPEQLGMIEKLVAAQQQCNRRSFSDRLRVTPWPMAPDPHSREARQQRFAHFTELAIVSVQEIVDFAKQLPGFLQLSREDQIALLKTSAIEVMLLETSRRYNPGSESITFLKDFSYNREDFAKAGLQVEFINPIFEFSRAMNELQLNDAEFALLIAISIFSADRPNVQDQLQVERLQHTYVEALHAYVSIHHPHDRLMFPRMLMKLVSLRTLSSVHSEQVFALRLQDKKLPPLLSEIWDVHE
Chain of Oxysterols receptor LXR-beta (Homo sapiens) (P55055 whole entry, looked up, the tested form may be a part): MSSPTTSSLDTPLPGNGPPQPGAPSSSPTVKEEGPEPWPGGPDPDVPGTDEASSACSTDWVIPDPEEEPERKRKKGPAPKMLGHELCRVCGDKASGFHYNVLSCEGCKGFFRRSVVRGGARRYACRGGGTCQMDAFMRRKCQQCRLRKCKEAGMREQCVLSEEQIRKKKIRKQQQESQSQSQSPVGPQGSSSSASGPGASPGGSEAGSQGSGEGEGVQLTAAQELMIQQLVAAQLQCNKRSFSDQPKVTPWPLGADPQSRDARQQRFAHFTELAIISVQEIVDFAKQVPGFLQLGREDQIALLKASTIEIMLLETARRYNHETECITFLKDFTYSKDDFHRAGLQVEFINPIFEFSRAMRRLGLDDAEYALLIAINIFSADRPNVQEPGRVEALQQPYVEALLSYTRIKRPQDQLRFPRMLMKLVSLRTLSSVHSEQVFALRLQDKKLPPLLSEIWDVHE
Chain of Estrogen receptor (Homo sapiens) (P03372 whole entry, looked up, the tested form may be a part): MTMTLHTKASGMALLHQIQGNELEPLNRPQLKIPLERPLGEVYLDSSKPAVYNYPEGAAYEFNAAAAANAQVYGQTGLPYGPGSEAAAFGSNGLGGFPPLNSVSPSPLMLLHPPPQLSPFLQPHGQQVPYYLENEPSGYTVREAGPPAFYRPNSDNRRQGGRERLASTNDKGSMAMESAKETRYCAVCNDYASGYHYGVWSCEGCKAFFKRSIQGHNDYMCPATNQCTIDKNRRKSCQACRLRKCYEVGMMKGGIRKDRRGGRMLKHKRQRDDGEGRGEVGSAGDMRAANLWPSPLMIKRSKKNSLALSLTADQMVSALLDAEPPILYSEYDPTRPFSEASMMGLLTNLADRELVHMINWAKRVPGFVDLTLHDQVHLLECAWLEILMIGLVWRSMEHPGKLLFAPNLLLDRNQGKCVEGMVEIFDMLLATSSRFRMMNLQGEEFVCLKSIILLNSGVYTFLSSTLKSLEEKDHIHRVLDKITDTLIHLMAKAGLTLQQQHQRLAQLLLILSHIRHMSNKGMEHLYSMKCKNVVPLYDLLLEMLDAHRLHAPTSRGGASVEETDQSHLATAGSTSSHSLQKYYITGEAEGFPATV

For `[Cl][In]([Cl])[Cl]`, the outcome in [1], in assay [2], in assay [3], in [4], in [5] and in [6] was inactive. In addition, the compound was called inactive in assay [7], in assay [8], in assay [9], in assay [10], in assay [11] and in assay [12]. For the same compound, in [13], the compound was classed as inactive.
The AC50 is the midpoint of the concentration-response curve, whichever way the signal moves. With `O=S(=O)(Oc1ccc(Cl)cc1Cl)c1ccccc1`, the compound was called inactive in assay [1], in assay [4], in [6], in assay [7], in [10] and in [12]. Further, the compound was classed as inactive in assay [13]. The AC50 in [2] was 63.4 µM (active); in assay [3], 6.51 µM (active); in assay [14] it was 5.33 µM (active); in assay [11], 35.4 µM (active).
On to `CCCCCCOc1cc(C)c(O)c(C)c1C`, for which the compound was classed as inactive in assay [1], in assay [2], in assay [4], in assay [14], in assay [6] and in assay [7]. Besides, the compound was classed as inactive in assay [9], in [10], in assay [11], in assay [12] and in assay [13]. For the same compound, the AC50 in assay [3] was 9.58 µM (active).
For the compound `Nc1ccc(N=Nc2ccccc2)c(N)n1`, the outcome in assay [1], in assay [2], in assay [4], in assay [15], in [16] and in assay [8] was inactive. Besides, the call in assay [17], in assay [9], in assay [18], in assay [11] and in [13] was inactive. Further, the AC50 is 68.9 µM (active) in assay [3] and 70.3 µM (active) in assay [6].
In the case of `c1cc(N(CC2CO2)CC2CO2)ccc1OCC1CO1` (stereo not drawn), the result in assay [1], in [2], in assay [4], in [15], in assay [7] and in [19] was inactive. Moreover, the outcome in assay [8], in [17], in assay [9], in [10], in assay [12] and in [13] was inactive. Moreover, the values for the AC50 in assay [3] and in [6] were 36.8 µM (active) and 12.9 µM (active), respectively.
